The results in this text go back to PubChem BioAssay.

Structures are written as SMILES. Active and inactive are the calls of the source.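 Rule for the calls: active = thallium flux through the channel raised or lowered by more than 3 SD from vehicle-only wells, actives on both sides; inactive = the rest.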

The first assay deals with R275C/beta4. In words: BK channel mutant inhibitors and activators – cell-based, U2OS BacMam, thallium flux, beta subunits, selectivity assay, profiling panel (AID 1259406).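 Note: initial slope of Thallos dye fluorescence rise after thallium is added; log ratio against the mean of 0.3% DMSO vehicle wells on the same plate.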 The note with it: U2OS BacMam BK variants, at 30 µM.
As for `CS(=O)(=O)c1ccc(C2=C(c3ccccc3)C(=O)OC2)cc1`, the log fold change Tl+ flux was 0.00682 (inactive).
On the same count and under the same terms, for `Cc1cccc(C)c1NC(=O)C1CCCCN1C` (stereo not drawn) the value was -0.0225 (inactive); for `COc1ccc(/C=C/C(=O)Nc2ccccc2C(=O)O)cc1OC`, -0.0078 (inactive).
On the same count and under the same terms, for `CCCCC(=O)N(Cc1ccc(-c2ccccc2-c2nn[nH]n2)cc1)[C@H](C(=O)O)C(C)C` the value was 0.0104 (inactive).
For the compound `CC(C(=O)O)c1ccc(-c2ccccc2)c(F)c1` (stereo not drawn), the log fold change Tl+ flux was 0.0279 (inactive).
Same read-out and setting: the value for `Nc1ncnc2c1ncn2[C@@H]1O[C@H](CO)[C@@H](O)[C@@H]1O` was 0.00861 (inactive); that for `CN(C)c1nc(N(C)C)nc(N(C)C)n1` was -0.000902 (inactive); that for `Cc1occc(=O)c1O` was -0.00174 (inactive).
The same measure, in the same setting: the value for `COc1ccc(-c2cc(=O)c3c(OC)c(OC)c(OC)c(OC)c3o2)cc1OC` was -0.242 (active); that for `CC(C)NCC(O)COc1cccc2ccccc12` (stereo not drawn) was 0.00549 (inactive); that for `COC(=O)[C@H](c1ccccc1Cl)N1CCc2sccc2C1` was -0.038 (inactive).
The same measure, in the same setting: the value for `C[N+]1(C)CCCC(OC(=O)C(O)(c2ccccc2)c2ccccc2)C1` (stereo not drawn) was 0.0435 (inactive); that for `O=[N+]([O-])c1cccc2cn[nH]c12` was 0.0112 (inactive); that for `C[C@H]1COc2c(N3CCN(C)CC3)c(F)cc3c(=O)c(C(=O)O)cn1c23` was -0.0147 (inactive).
`CC(C)NCC(O)COc1ccc(CC(N)=O)cc1` (stereo not drawn): the log fold change Tl+ flux was 0.0424 (inactive).
On the same count and under the same terms, the value for `CNCCC(Oc1ccc(C(F)(F)F)cc1)c1ccccc1` (stereo not drawn) was 0.301 (active); that for `CC1=C(/C=C/C(C)=C/C=C/C(C)=C\C(=O)O)C(C)(C)CCC1` was 0.00975 (inactive); that for `CCc1ccc(CCOc2ccc(CC3SC(=O)NC3=O)cc2)nc1` (stereo not drawn) was -0.028 (inactive).
Still for that read-out and setting: for `CC[C@H]1OC(=O)[C@H](C)[C@@H](O[C@H]2C[C@@](C)(OC)[C@@H](O)[C@H](C)O2)[C@H](C)[C@@H](O[C@@H]2O[C@H](C)C[C@H](N(C)C)[C@H]2O)[C@](C)(OC)C[C@@H](C)C(=O)[C@H](C)[C@@H](O)[C@]1(C)O` the value was -0.0137 (inactive).

The test system of a further assay is R275C/Slo1WT/beta2. The assay is described as above. The following applies: U2OS BacMam BK variants, at 30 µM.
Take `CS(=O)(=O)c1ccc(C2=C(c3ccccc3)C(=O)OC2)cc1`: the log fold change Tl+ flux is 0.00403 (inactive).
With `Cc1cccc(C)c1NC(=O)C1CCCCN1C` (stereo not drawn), the log fold change Tl+ flux is -0.0173 (inactive).
Same read-out and setting: the value for `COc1ccc(/C=C/C(=O)Nc2ccccc2C(=O)O)cc1OC` was 0.0419 (inactive); that for `CCCCC(=O)N(Cc1ccc(-c2ccccc2-c2nn[nH]n2)cc1)[C@H](C(=O)O)C(C)C` was 0.0346 (inactive).
Still for that read-out and setting: for `CC(C(=O)O)c1ccc(-c2ccccc2)c(F)c1` (stereo not drawn) the value was 0.0126 (inactive); for `Nc1ncnc2c1ncn2[C@@H]1O[C@H](CO)[C@@H](O)[C@@H]1O`, 0.0175 (inactive).
On the same count and under the same terms, the value for `CN(C)c1nc(N(C)C)nc(N(C)C)n1` was 0.0129 (inactive); that for `Cc1occc(=O)c1O` was 0.0112 (inactive); that for `COc1ccc(-c2cc(=O)c3c(OC)c(OC)c(OC)c(OC)c3o2)cc1OC` was -0.0213 (inactive).
Take `CC(C)NCC(O)COc1cccc2ccccc12` (stereo not drawn): the log fold change Tl+ flux was -0.0153 (inactive).
`COC(=O)[C@H](c1ccccc1Cl)N1CCc2sccc2C1`: the log fold change Tl+ flux was -0.0324 (inactive).
`C[N+]1(C)CCCC(OC(=O)C(O)(c2ccccc2)c2ccccc2)C1` (stereo not drawn): the log fold change Tl+ flux is 0.0306 (inactive).
The same measure, in the same setting: the value for `O=[N+]([O-])c1cccc2cn[nH]c12` was -0.00893 (inactive); that for `C[C@H]1COc2c(N3CCN(C)CC3)c(F)cc3c(=O)c(C(=O)O)cn1c23` was 0.0224 (inactive); that for `CC(C)NCC(O)COc1ccc(CC(N)=O)cc1` (stereo not drawn) was 0.0165 (inactive).
With `CNCCC(Oc1ccc(C(F)(F)F)cc1)c1ccccc1` (stereo not drawn), the log fold change Tl+ flux was 0.0335 (inactive).
Same read-out and setting: the value for `CC1=C(/C=C/C(C)=C/C=C/C(C)=C\C(=O)O)C(C)(C)CCC1` was 0.0252 (inactive).
Still for that read-out and setting: the value for `CCc1ccc(CCOc2ccc(CC3SC(=O)NC3=O)cc2)nc1` (stereo not drawn) was -0.0116 (inactive); that for `CC[C@H]1OC(=O)[C@H](C)[C@@H](O[C@H]2C[C@@](C)(OC)[C@@H](O)[C@H](C)O2)[C@H](C)[C@@H](O[C@@H]2O[C@H](C)C[C@H](N(C)C)[C@H]2O)[C@](C)(OC)C[C@@H](C)C(=O)[C@H](C)[C@@H](O)[C@]1(C)O` was -0.00092 (inactive).
